Assay outcomes from PubChem BioAssay.
Shown is part of a subset that was picked to be rich in hits.
Pf Dd2 growth: Plasmodium falciparum Dd2 growth inhibition. Potency, µM (top dose mostly 28.9 µM), without a hit: at the top dose activity, negative = inhibition, most hits filed as inhibitors. AID 1347417. actives 4.3% (n = 120,000). P. falciparum Dd2 growth, SYBR Green, 72 h; active means well fitted inhibition curve with a large enough effect;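 further: plate controls were DMSO vehicle for no effect and reference drug for full effect; nearly all actives have a fitted effect of over 65% in size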
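Readout: SYBR Green fluorescence, 485 nm excitation, 535 nm emission, after ~16 h lysis at 37C. Before that, Dd2-infected red cells (2.5% hematocrit) grew 72 h with compound, 29 uM top final concentration.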
* hit, by the source's call; i = inactive; ! = a repeat was not active; [ ] = remark or other dose. Potency means the concentration at half of the fitted maximal effect.

SMILES	Pf Dd2 growth
COc1ccc(Cn2c(C3CCN(C(=O)Cc4ccccc4OC)CC3)n[nH]c2=O)cc1	10.1%
O=C(NCCc1ccc(Cl)cc1)c1nc(-c2ccc(Cl)cc2Cl)c2ccccn12	-18.7%
c1cncc(-c2cc(-c3cccc(N4CCOCC4)c3)cn3cncc23)c1	-27.6%[44.1 µM]
CCc1ccccc1OCC(=O)c1ccc2c(c1)N(CC(=O)NCCCOC)C(=O)CO2	i
Cc1ccc(C(=O)N2CCCCCCNC(=O)[C@@H]3C[C@@H](c4nc(Cc5ccccc5)no4)C[C@@H]32)cn1	i
CCOc1ccc(CNC(=O)c2oc3c(c2C)-c2nn(Cc4cccc(Cl)c4)cc2CC3)cc1	11.2µM*
COc1ccc(CCC(=O)N2CCC(c3nc(C4CCOCC4)no3)CC2)cc1	-7.7%
O=C(Nc1ccc(F)cc1Cl)C1CCN(c2ncnc3c2nc2n3CCCCC2)CC1	2.82µM*
Cc1noc(C)c1Cc1ccc(C(=O)N(C)C2CCc3nnc(C)n3CC2)o1 (stereo not given)	-15.9%
CCC(=O)N(C1CCOCC1)C1CCN(S(=O)(=O)c2cc(C)ccc2C)CC1	-17.0%
COc1ccc(NC(=O)CCSc2nc(-c3ccc(OC)cc3)cc(C(F)(F)F)n2)cc1	-22.4%
Cc1cccc(-c2ccccc2C(=O)N2CCC3(CCCN(C)C3=O)C2)c1 (stereo not given)	-5.9%
O=S(=O)(NC[C@H]1O[C@@H](CO)[C@@H](O)[C@H]1N1CCOCC1)c1cccs1	11.9%[44.1 µM]
COc1cccc([S+](=O)([O-])N2CCC3(CC2)CC(=O)c2ccccc2O3)c1	i
O=C(c1ccc(F)c(Cl)c1)N1CCC(c2n[nH]c(=O)n2-c2ccccc2)CC1	-11.2%
C=CCNC(=O)C[C@@H]1CCN(C(=O)C2CC2)C[C@@H]1CC	-18.7%[44.1 µM]
Cn1cccc1C(=O)N1CCC(n2cnnc2-c2ccccc2)C1 (stereo not given)	-18.2%
Cc1noc2c(NC3CCC(O)CC3)cc(-c3cccnc3)nc12 (stereo not given)	i
N#CC1CCN(C(=O)C2(c3ccc(Cl)cc3)CCOCC2)CC1	-4.8%
CCc1ccccc1NC(=O)Cn1c(=O)c(-c2noc(C)n2)c2n(c1=O)CCCC2	-2.9%
Cn1nc2n(c1=O)CCNCC2	4.2%
COc1ccc(-c2cc(-c3cccc(CO)c3)cn3cncc23)cn1	3.98µM*
CN(CC1CCOCC1)C(=O)Nc1ccccc1F	3.9%
N#Cc1ccccc1CN1CCCCCCNC(=O)[C@@H]2CCC[C@@H]21	2.82µM*
Cc1ccc(C)c(CN2CCn3c(nn(Cc4ccccc4C)c3=O)C2=O)c1	-17.2%
SMILES	Pf Dd2 growth
N#Cc1ccccc1CN1CCNc2nc(CN3CCN(CCO)CC3)n(Cc3ccccc3)c2C1=O	i
O[C@H]1CC[C@@H](Cc2cc(COc3ccccc3)on2)O[C@@H]1CNCc1cccc(Cl)c1	1.26µM*
COC(=O)c1ccc(OCC2c3cc(OC)c(OC)cc3CCN2C(=O)Cc2ccc(OC)cc2)cc1 (stereo not given)	10µM*
Cc1oc(-c2ccc(Cl)cc2)nc1CN1C(=O)CN=C(c2ccccc2)c2cc(Cl)ccc21	i
COCc1cc(C[C@@H]2CC[C@H](O)[C@@H](CNCc3ccccc3)O2)no1	i
COc1ccc(C)cc1NC(=O)N1CCC(OC2CCN(Cc3ccccc3)CC2)CC1	11.2µM*
CCN1C(=O)c2ccccc2S(=O)c2ccc(C(=O)N3CCN(c4ccc(F)cc4)CC3)cc21 (stereo not given)	8.91µM*
O=C(Nc1ccc2c(c1)OCCO2)N1CCCC(Cn2cnc3cccnc32)C1 (stereo not given)	-17.4%
COc1ccc(OCC(=O)Nc2cc(-c3nc4ccccc4s3)ccc2C)cc1	3.5%
CCOC(=O)c1c(C)oc2nc(C)nc(N3CCN(c4ccccc4F)CC3)c12	3.16µM*
O=C(O)c1ccc(-c2nc3ccncc3[nH]2)cc1	1.26µM*!
COc1ccc(C(=O)N2CCC(N3C(=O)C4(CCCC4)C3c3ccccc3)CC2)cc1 (stereo not given)	-11.4%
COCCCNC(=O)C1Cn2cccc2C(=O)N1Cc1ccccc1 (stereo not given)	21.3%
C=CCn1cc2c3c(cccc31)[C@H](CC(C)C)N[C@H](C(=O)NCc1ccccc1OC)C2	-9.0%[44.1 µM]
COc1ccc(NC(=O)N2CCCC(c3nn[nH]n3)C2)cc1 (stereo not given)	17.3%
O=C(c1ccc(Cl)cc1)N1CCC(N2CCCCC2=O)CC1	2.4%
C[C@@H]1C(=O)O[C@H]2[C@H]1CC[C@@]1(C)Cc3sc(NS(=O)(=O)c4ccc(F)c(Cl)c4)nc3[C@@H](C)[C@H]21	-13.3%
COCCc1nn2c(=O)cc(COC(=O)C(c3ccccc3)c3ccccc3)nc2s1	1.26µM*
COc1ncccc1CNC[C@H]1O[C@@H]2C[C@@H](CC(=O)N3CCC(F)(F)C3)O[C@@H]2[C@@H]1O	33.4%[44.1 µM]
Cn1c(Cn2cccn2)nnc1C1CCCN(C(=O)c2cccc(F)c2)C1 (stereo not given)	6.3%
O=C(c1cnccn1)N1CCc2onc(C(c3ccccc3)c3ccccc3)c2C1	i
CC1=NOC2(CCN(C(=O)c3ccc(C(F)(F)F)cc3)CC2)C1	13.1%[44.1 µM]
CC#CCn1cc2c3c(cccc31)[C@H](CC(C)C)N[C@H](C(=O)OC)C2	i
Cc1cc(Nc2cccc(Cl)c2)nc2ccc(NC(=O)c3cncc(Br)c3)cc12	2.82µM*
CCNC(=O)Cc1ccc(N(Cc2ccc(F)cc2)C(=O)c2ccco2)cc1	i
SMILES	Pf Dd2 growth
CN(C)C(=O)N1Cc2ccccc2OC2(CCN(C(=O)CCCNC(N)=O)CC2)C1	i
COc1ccc(-c2cc3c(ccn3C(C)C)c(C(=O)NCc3c(C)cc(C)[nH]c3=O)n2)cn1	6.31µM*
O=c1ccc(-c2cc(-c3cccc(N4CCOCC4)c3)cn3cncc23)c[nH]1	7.94µM*
O=C1NC2(CCCN(C(=O)c3ccccc3)C2)Oc2ccccc21 (stereo not given)	i
CCn1cc(CN2CCCCCCNC(=O)[C@@H]3CCC[C@@H]32)cn1	i
CC1(C)CNC(=O)c2nc(C3(CN4CCCC4)CC3)[nH]c2C1	-2.2%
COc1ccc2nc3n(c2c1)[C@@H](CNCc1ccc(C#N)cc1)COC3	i
COc1ccccc1C(=O)CC1(O)C(=O)N(CC(N)=O)c2ccccc21 (stereo not given)	19.9%
COC(=O)c1ccc(N2C[C@H]3OC(=O)N(Cc4ccccc4OC)[C@H]3C2)nc1	-5.8%
Cc1ccc(NC(=O)c2cc(S(=O)(=O)NC3CCCCCC3)ccc2F)cc1F	4.47µM*
COc1ccc(CCNc2nc(SCc3ccc(Cl)cc3)nc3ccccc23)cc1OC	-16.7%
Cc1nn(C)c(C)c1C(=O)N1CCCn2ccnc2C1c1ccccc1 (stereo not given)	21.3%
CCCNc1ncc(CN2CCC(Cc3nn(C)c(=O)n3CC)CC2)cn1	-5.9%
